In PubChem BioAssay (NCATS):
Values joined by “and” are separate entries in the source; they are usually repeats but may differ in a detail not shown here. Identical values can stand only once. Results filed as inconclusive are left out. Where a structure was tested more than once in an assay, its records may differ in their call. Active and inactive are the calls of the source. Calls come from the whole dose curve; as a rule, active = well fitted curve in the direction sought with a large enough effect; inconclusive = small, poorly fitted or top-dose-only effect, or another doubt; inactive = no such curve, though single readings can be large; an effect the other way counts as inactive or inconclusive.

Key:
[1] = Viability qHTS for spleen associated tyrosine kinase inhibitor (SYKi) naive MV4-11 cells (AID 1963823); note: nearly all actives have a fitted effect of over 40% in size
Procedure, shortened: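 Viability of MV4-11 AML cells lacking prior SYK inhibitor exposure is scored by CellTiter-Glo luminescence following 72 hr compound incubation at 37 C, 5% CO2, seeded at 500 cells per well.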

[2] = Viability qHTS for spleen associated tyrosine kinase inhibitor (SYKi) drug resistant MV4-11 cells (AID 1963824); note: nearly all actives have a fitted effect of over 35% in size
Procedure, shortened: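 CellTiter-Glo luminescence, read 10 min after reagent addition, reports viability after a 72 hr compound exposure. Cells are an MV4-11 line made resistant to SYK inhibition, seeded at 500 per well onto compound-containing plates.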

[3] = Quantitative highthroughput screen to assess conditional lethalithy of NOMO1 cells grown in RPMI1640 with untreated serum (RPMI+s) (AID 1963876); note: nearly all actives have a fitted effect of over 35% in size;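 for Viability: 100% = DMSO wells and 0% = empty wells without cells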
Procedure, shortened: (§1)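 Each medium arm—HPLM with 10% dialyzed FBS, or RPMI1640 with 5 mM glucose and 10% untreated or dialyzed FBS—was screened against an 11-point, 3-fold compound titration for 48 h at 37 °C, with CellTiter-Glo luminescence as endpoint.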

[4] = Quantitative highthroughput screen to assess conditional lethalithy of NOMO1 cells grown in Human Plasma-Like Medium with dialyzed fetal bovine serum (HPLM+ds) (AID 1963878); note: nearly all actives have a fitted effect of over 35% in size;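 for Viability: 100% = DMSO wells and 0% = empty wells on each plate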
Procedure, shortened: as §1

[5] = Quantitative highthroughput screen to assess conditional lethalithy of P12 Ichikawa cells grown in Human Plasma-Like Medium with dialyzed fetal bovine serum (HPLM+ds) (AID 1963879); settings: Potency: viability; note: nearly all actives have a fitted effect of over 35% in size; for Viability: series mostly up to about 46 µM
Procedure, shortened: as §1

[6] = Quantitative highthroughput screen to assess conditional lethalithy of P12 Ichikawa cells grown in RPMI1640 with dialyzed fetal bovine serum (RPMI+ds) (AID 1963880); settings: Potency: P12-Ichikawa viability; note: nearly all actives have a fitted effect of over 35% in size;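 for Viability: 100% = DMSO wells and 0% = empty wells on each plate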
Procedure, shortened: as §1

[7] = Quantitative highthroughput screen to assess conditional lethalithy of P12 Ichikawa cells grown in RPMI1640 with untreated serum (RPMI+s) (AID 1963881); settings: Potency: viability; note: nearly all actives have a fitted effect of over 35% in size;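 for Viability: series mostly up to about 46 µM; 100% = DMSO wells and 0% = empty wells without cells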
Procedure, shortened: as §1

[8] = Quantitative highthroughput screen to assess conditional lethalithy of SEM cells grown in Human Plasma-Like Medium with dialyzed fetal bovine serum (HPLM+ds) (AID 1963882); note: nearly all actives have a fitted effect of over 35% in size; for Viability: series mostly up to about 46 µM
Procedure, shortened: as §1

[9] = Quantitative highthroughput screen to assess conditional lethalithy of SEM cells grown in RPMI1640 with unreated serum (RPMI+s) (AID 1963883); note: nearly all actives have a fitted effect of over 35% in size;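 for Viability: 100% = DMSO wells and 0% = empty wells without cells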
Procedure, shortened: as §1

[10] = Quantitative highthroughput screen to assess conditional lethalithy of SEM cells grown in RPMI1640 with dialyzed fetal bovine serum (RPMI+ds) (AID 1963884); note: nearly all actives have a fitted effect of over 35% in size;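 for Viability: series mostly up to about 46 µM; 100% = DMSO control wells and 0% = empty wells without cells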
Procedure, shortened: as §1

[11] = Cellular viability qHTS for adrenocortical cancer (ACC) cell line SW-13 (AID 1963989); settings: SW-13 ACC cells viability, CellTiter-Glo, 48 h; activity (max response): stronger effect = lower value; note: nearly all actives have a fitted effect of over 65% in size;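 for activity (max response): cells grown in serum-free medium with ITS supplement; % is set by controls: 0 for no effect and ±100 for the full control effect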
Procedure, shortened: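 48 h treatment, SW-13 in ITS/DMEM serum-free; doses up to 46 uM; readout CellTiter-Glo luminescence; curve fit four-parameter logistic.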

[12] = Quantitative highthroughput screen to assess conditional lethalithy of NOMO1 cells grown in RPMI1640 with dialyzed fetal bovine serum (RPMI+ds) (AID 1963877); note: nearly all actives have a fitted effect of over 30% in size;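 for Viability: series mostly up to about 46 µM; 100% = DMSO control wells and 0% = empty wells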
Procedure, shortened: as §1

[13] = Cellular viability qHTS for adrenocortical cancer (ACC) cell line NCI-H295R (AID 1963990); note: nearly all actives have a fitted effect of over 60% in size
Procedure, shortened: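 Compound titrations (up to 46 uM final) are applied to NCI-H295R cultures for 48 h at 37C. Viable cell number is estimated by CellTiter-Glo signal, normalised to DMSO and doxorubicin controls.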
Potency is the fitted concentration of half-maximal effect.

Structure (SMILES)	Potency [1]	Potency [2]	Potency [3]	Potency [4]	Potency [5]	Potency [6]	Potency [7]	Potency [8]	Potency [9]	Potency [10]	activity (max response) [11]	Potency [12]	Potency [13]	Potency [11]
Cc1cnc(C(=O)O)c[n+]1[O-]	inactive	inactive	inactive	inactive	inactive	inactive	inactive	inactive	inactive	inactive	-15.7% (inactive)	–	–	–
Nc1nc2c(ncn2COC(CO)CO)c(=O)[nH]1	inactive	inactive	26.4 µM (active)	–	–	–	–	23.5 µM (active)	20.9 µM (active)	–	8.16% (inactive) and -8.2% (inactive)	26.4 µM (active)	inactive	–
COCCNCCCn1c(C(=O)CF)c(-c2ccc(C)cc2)c2c(N)ncnc21	4.17 µM (active)	6.61 µM (active)	inactive	inactive	inactive	inactive	inactive	11.8 µM (active)	0.166 µM (active)	0.743 µM (active)	7.79% (inactive)	–	inactive	–
COc1ccc(-c2nc(N3CCOCC3)c3sc(CN(C)c4ncc(C(=O)NO)cn4)cc3n2)cn1	0.0148 µM (active)	0.0093 µM (active)	0.0209 µM (active)	0.0166 µM (active)	0.0209 µM (active)	0.0235 µM (active)	0.0187 µM (active)	0.0118 µM (active)	0.0074 µM (active)	0.0132 µM (active)	–	–	0.0891 µM (active)	–
CNC(=O)c1ccc2cc(C3(O)CCn4cncc43)ccc2c1 (stereo not given)	inactive	inactive	inactive	inactive	inactive	inactive	inactive	inactive	inactive	inactive	-3.07% (inactive)	–	inactive	–
C[C@@]1(c2cc(-c3cncnc3)c(F)cc2F)CCSC(N)=N1	inactive	23.5 µM (active)	1.66 µM (active)	3.72 µM (active)	10.5 µM (active)	–	11.8 µM (active)	–	7.43 µM (active)	16.6 µM (active)	-2.1% (inactive)	–	inactive	–
CNC(=O)c1cc(Oc2ccc(NC(=O)Nc3cc(C(C)(C)C)nn3-c3ccc4ncccc4c3)c(F)c2)ccn1	0.0366 µM (active)	73.1 nM (active) and 52.5 nM (active)	inactive	inactive	inactive	inactive	inactive	–	–	0.469 µM (active)	–	–	31.6 µM (active)	28.2 µM (active)
Cc1ccnc(NS(=O)(=O)c2ccc(NC(=O)Nc3ccc(S(=O)(=O)Nc4nccc(C)n4)cc3)cc2)n1	inactive	inactive	0.296 µM (active)	0.118 µM (active)	0.264 µM (active)	0.332 µM (active)	–	0.187 µM (active)	0.0833 µM (active)	0.105 µM (active)	-24.6% (inactive)	–	inactive	–
COc1cc2nccc(Oc3ccc(NC(=O)Nc4ccc(F)cc4F)c(F)c3)c2cc1OC	0.0231 µM (active)	0.0517 µM (active)	inactive	inactive	23.5 µM (active)	–	–	0.0105 µM (active)	0.209 µM (active)	–	-11.6% (inactive)	–	–	–
CCCS(=O)(=O)Nc1ccc(F)c(C(=O)c2c[nH]c3ncc(-c4ccc(Cl)cc4)cc23)c1F	14.8 µM (active)	16.6 µM (active)	inactive	inactive	inactive	inactive	inactive	inactive	inactive	inactive	-1.45% (inactive)	–	inactive	–
CCCCCN(CCC12CC3CC(CC(C3)C1)C2)C(=O)NCCCc1ccncc1	8.33 µM (active)	7.42 µM (active)	inactive	inactive	inactive	inactive	–	inactive	inactive	inactive	-15.8% (inactive)	–	inactive	–
O=C(CCCCCCNC(=O)c1cnc(N(c2ccccc2)c2ccccc2)nc1)NO	2.95 µM (active)	2.35 µM (active)	18.7 µM (active)	14.8 µM (active)	6.62 µM (active)	5.9 µM (active)	7.43 µM (active)	7.43 µM (active)	5.9 µM (active)	7.43 µM (active)	–	–	14.1 µM (active)	15.8 µM (active)
O=C(c1ccc(OCCN2CCCCC2)cc1)c1c(-c2ccc(O)cc2)sc2cc(O)ccc12	14.8 µM (active) and 16.4 µM (active)	13.3 µM (active) and 16.6 µM (active) and 10.3 µM (active)	inactive	–	–	–	–	–	inactive	–	–	inactive	9.2 µM (active) and 31.6 µM (active)	20.6 µM (active) and 25.1 µM (active)
CN(C)CCC=C1c2ccccc2C=Cc2ccccc21	18.6 µM (active)	14.8 µM (active)	20.9 µM (active)	18.7 µM (active)	inactive	inactive	–	–	inactive	inactive	–	–	–	–
Oc1ccc(OCc2ccccc2)cc1	5.9 µM (active)	inactive and 8.33 µM (active)	inactive	–	–	–	3.72 µM (active)	–	–	–	12.2% (inactive)	18.7 µM (active)	inactive	–
